Screens deposited in PubChem by National Center for Advancing Translational Sciences (NCATS).
Most compounds without a hit are left out; they make up all but 9.4% or so of the library.
Pf growth 48h – Primary qHTS for delayed death inhibitors of the malarial parasite plastid, 48 hour incubation | AID 504832, 2011 | 310,000 compounds, 5.9% hits | P. falciparum luciferase growth in erythrocytes, 48 h | Potency, µM (doses to about 28.7 µM), without a hit: top-dose activity change, negative = inhibition, hits mostly inhibitors; also: % is scaled to controls: 0 for no effect and ±100 for the full control effect
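Erythrocytes infected with P. falciparum carrying an integrated firefly luciferase reporter (2% hematocrit, 0.1% parasitemia final) were exposed to compounds in RPMI 1640 with 0.5% Albumax at 37 C, 5% CO2. Growth inhibition was scored as reduced luminescence.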
AMA1-RON2 inh – qHTS for Inhibitors of AMA1-RON; Towards Development of Antimalarial Drug Lead: Primary Screen; AlphaScreen AMA1-biotinylated RON2 peptide binding; AID 720542, 2013; Plasmodium falciparum AMA1 (3D7) - RON2 peptide interaction; Potency, µM (doses to about 58.2 µM), without a hit: top-dose activity change, negative = inhibition, actives largely listed as inhibitors; 360,000 compounds, 0.2% hits;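 also: 0% = vehicle wells and -100% = peptide control; nearly all actives have a fitted effect of over 45% in size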
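AMA1 (3D7) with his tag at 25 nM final met compounds first, then biotinylated RON2 peptide at 25 nM; detection used donor plus acceptor beads, 10 µg/mL apiece, read by AlphaScreen after 30 min at room temperature.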
Pf growth 96h – Primary qHTS for delayed death inhibitors of the malarial parasite plastid, 96 hour incubation; P. falciparum luciferase reporter growth, 96 h; 320,000 compounds, 6.9% hits; Potency, µM (doses to about 28.7 µM), inactives show at the highest dose activity change, negative = inhibition, most hits filed as inhibitors; also: % is scaled to controls: 0 for no effect and ±100 for the full control effect
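Luminescence readout: decreased luciferase signal marks inhibited growth of reporter-expressing P. falciparum in infected red cells (2% hematocrit, 0.05% parasitemia final), exposed to compound two generations (96 h, 37 C, 5% CO2).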
SARS PLP yeast – qHTS of Yeast-based Assay for SARS-CoV PLP; 330,000 compounds, 0.19% hits; Potency, µM (top dose mostly 32.9 µM), for inactives: top-dose activity, positive = growth rescue, most hits filed as activators; S. cerevisiae expressing SARS-CoV PLpro, growth rescue; calls by dose curve; also: 0% is about no effect; nearly all actives have a fitted effect of over 55% in size
Starred values were filed as active, the others as inactive; ? = inconclusive; nt = no result given; [ ] = remark or other dose. Unless noted, calls follow the shape of the dose curve; as a rule, active = well fitted curve in the direction sought with a large enough effect; inconclusive = small, poorly fitted or top-dose-only effect, or another doubt; inactive = no such curve, though single readings can be large; an effect the other way counts as inactive or inconclusive. Potency is read from the fitted curve at half-maximal effect.

SMILES	Pf growth 48h	AMA1-RON2 inh	Pf growth 96h	SARS PLP yeast
CCc1cc2c(=O)c(-n3cnc4ccccc43)coc2cc1O	?	-11%	?	3%
O=C(Cc1cccc(NC(=O)C2CCN(C(=O)C3CCCC3)CC2)c1)Nc1cccc(C(=O)N2CCCC2)c1	15µM*	4%	?	-1%
CC(C)C1/C(=N/O)CC(c2ccccc2)NC1c1ccccc1 (stereo not drawn)	13µM*	-15%	9.3µM*	0%
O=C1NC(=O)[C@]2(Cc3ccccc3N3CCN(c4ccccc4)CC32)C(=O)N1Cc1ccccc1 (stereo partly drawn)	?	-20%	9.3µM*	6%
Cc1cc(C(=O)COc2cccnc2[N+](=O)[O-])c(C)n1-c1ccccc1F	5%	-16%	30%	0%
CCOC(=O)c1sc2ccc(S(=O)(=O)N3CCCCC3)cc2c1N	-23%	17%	-6%	-6%
CCSc1nc2c(sc3nc(C)cc(C)c32)c(=O)[nH]1	3%	nt	43%	-3%
COc1ccc(C(=O)Sc2ccc(Cl)cc2)cc1OC	-29%	5%	187%	5%
C#CCOCCOCCOCCNc1nc(N2CCOCC2)nc(N2CCN(C(=O)[C@H](Cc3ccc(O)cc3)n3cc([C@@H](N)C(C)CC)nn3)CC2)n1 (stereo partly drawn)	?	0%	9.3µM*	0%
COc1ccc(NC(=O)CCCn2c(=O)[nH]c3ccccc3c2=O)cc1	2.3µM*	-9%	-1%	5%
Cc1cc(NCCCn2ccnc2)n2nc(-c3ccc(F)cc3)cc2n1	4.1µM*	-5%	-4%[5.75 µM]	4%
COC(=O)c1cc2occc2n1Cc1c(F)cccc1Cl	1%	nt	2.6µM*	17%
Cc1cc(C)cc(OCC(=O)Nc2cccc(C(=O)O)c2)c1	nt	4%	77%	2%
O=C1CCCC2=C1C(c1ccccc1)C1C(=O)c3ccccc3C1=N2 (stereo not drawn)	-24%	?	-8%	29%
COc1ccc2c(C)nc(Nc3nc(C)cc(C)n3)nc2c1	13µM*	12%	4.7µM*	10%
COc1ccc2ccccc2c1CNCCN1CCOCC1	?	-1%	-26%	-4%
COc1ccc(-n2sc3ccccc3c2=O)cc1	nt	-3%	nt	nt
COc1cc(-c2cc(C(=O)NCc3ccco3)c3ccccc3n2)cc(OC)c1OC	?	-3%	10µM*	5%
CCCN1C2=NCCCN2c2ccccc21	-19%	8%	?	6%
O=C(Nc1ccc(Cl)c(S(=O)(=O)N2CCOCC2)c1)c1ccc2c(c1)OCCO2	13µM*	-10%	?	-2%
O=C(CCn1c(=S)[nH]c2ccccc2c1=O)Nc1ccc(F)cc1	?	33%	-5%	1%
c1nc2n(n1)C1=C(CCCC1)C1(CCCCC1)N2	?	3%	2.6µM*	0%
O=C(c1ccc(F)cc1)N1CCN2C(=O)c3ccccc3C12c1ccccc1 (stereo not drawn)	0%	-1%	?	0%
CCO[C@H]1OC(C(=O)N2CCN(Cc3ccc4c(c3)OCO4)CC2)=C[C@@H](c2ccc(C(F)(F)F)cc2)[C@@H]1CCCO	?	-8%	1.5µM*	1%
COc1ccc(C2=NOC(C(=O)NCc3ccc(F)cc3)C2)cc1OC (stereo not drawn)	-28%	2%	2.3µM*	3%
SMILES	Pf growth 48h	AMA1-RON2 inh	Pf growth 96h	SARS PLP yeast
CC(C)OC(=O)c1ccc(COC(=O)CNC(=O)c2ccco2)cc1	5%	-8%	9%	-2%
O=C(Nc1cccnc1)c1ccc(F)cc1	18%	-15%	9%	-30%
C/C(CC(=O)Nc1cccc2c1CCCC2)=N\NC(=O)COc1ccccc1	12%	39%	2.1µM*	17%
Nc1ncnc2c1ncn2[C@@H]1O[C@H](COS(=O)(=O)O)[C@@H](O)[C@H]1O	13µM*	-1%	?	4%
Cc1cc(Cl)cc(C)c1OCCCCCn1ccnc1	?	1%	0%	-2%
CN(CCOc1ccc(Cl)cc1)C(=O)C1=CC=CN2CCS(=O)(=O)N=C12	nt	3%	nt	6%
COc1ccc(CCN2CC(C(=O)NCCc3ccccc3C(F)(F)F)CCC2=O)cc1 (stereo not drawn)	-1%	-17%	4%	-4%
Cn1cc(/C=C/C(=O)c2ccccc2)c2ccccc21	-4%	-22%	35%	-4%
Nc1cc[n+](CC(=O)Nc2ccccc2)cc1	?	-4%	11%	1%
O=[N+]([O-])c1c2ccccc2cc2ccccc12	2.6µM*	-25%	?	-5%
CCCCn1c(N)c(N(CC)C(=O)C2CCCC2)c(=O)[nH]c1=O	-27%	-9%	15%	0%
COC(=O)c1[nH]c2ccc(F)cc2c1NC(=O)CCN1CC(C)OC(C)C1 (stereo not drawn)	?	0%	?	10%
Cc1cc(-c2ccccc2)cc(-c2ccccc2)[n+]1C	10µM*	1%	0.93µM*	1%
COc1cc(NC2c3ccccc3C(=O)N2Cc2ccc3c(c2)OCO3)cc(OC)c1OC (stereo not drawn)	nt	-4%	?	-3%
O=C(Cc1ccc(-n2c(=O)[nH]c3ccccc3c2=O)cc1)N1CCN(c2ccccc2)CC1	12µM*	-3%	37%	0%
Cc1cccc(C)c1NC(=O)NNC(=O)c1cc(C(C)(C)C)nn1Cc1ccccc1	?	7%	?	0%
CCN(CC)C(C(=O)Nc1ccc(C(C)C)cc1)c1ccc2c(c1)OCO2 (stereo not drawn)	8.3µM*	6%	107%	6%
COc1ccc(S(=O)(=O)N2CCCCC2)cc1NC(=O)CN(C)C1CCCCC1	?	3%	?	0%
COc1ccc(NC(=O)CN(c2cc(C)cc(C)c2)S(=O)(=O)c2c(C)noc2C)cc1OC	?	-2%	12µM*	11%
CCN(c1ccccc1)S(=O)(=O)c1ccc(Cl)c(C(=O)N2CCCC2)c1	-11%	-5%	?	-6%
Cc1ccc(-n2nc(C)c(C(=O)Nc3cccc(C(=O)NC4CC4)c3)n2)c(C)c1	?	0%	15µM*	-5%
CCCC(=O)C1=C(O)C(C(=O)OC)C(C)(C)CC1=Nc1ccc(C)cc1 (stereo not drawn)	5.2µM*	16%	19%	-2%
COC(=O)C1C(O)C(C)C(O)C(C)/C=C\C=C(/C)C(=O)Nc2c(C)c(OC(C)=O)c3c(c2O)C(=O)C(C)=C2OCOC(=C23)/C(C)=C/C(C)(O)C(O)C(C)C1O (stereo not drawn)	12µM*	-3%	9.3µM*	1%
COc1cc(C(CC(=O)N2CCCC2)c2c(OC)cc(OC)c3c(-c4ccccc4)cc(=O)oc23)cc(OC)c1OC (stereo not drawn)	5.2µM*	-3%	3.7µM*	0%
COc1ccc(S(=O)(=O)N2CCCCC2)cc1NCC(=O)Nc1ccc(C)cc1	-4%	-23%	-29%	0%
CCOc1ccc2nc3cc(N)ccc3c(N)c2c1	0.76µM*	nt	0.85µM*	nt
CCOC(=O)CC(NC(=O)Cc1cccs1)c1ccccc1Cl (stereo not drawn)	-2%	-6%	3%	-3%
O=C(CCl)Nc1cc(S(=O)(=O)N2CCCCCC2)ccc1Cl	-13%	12%	?	8%
COc1ccc(-c2nc(CSCC(=O)NCc3ccc4c(c3)OCO4)c(C)o2)cc1	nt	2%	5.9µM*	2%
CC(=O)Nc1ccc(NC(=O)c2nccnc2C(=O)O)cn1	nt	-7%	20%	1%
